# From ChEMBL document CHEMBL4888484, “Replenishing the malaria drug discovery pipeline: Screening and hit evaluation of the MMV Hit Generation Library 1 (HGL1) against asexual blood stage Plasmodium falciparum ,using a nano luciferase reporter read-out” (2022)
# Hit rate of the full screen: of about 4,800 compounds, about 410 (8.5%) showed an effect of 50% or more. The sample holds strong results, similar compounds and a random draw of the others, so the mix is not that of the screen.
# Test system: Plasmodium falciparum
# Assay: Confirmatory screen in NF54 pLDH assay, in single point, at 2uM, 72h
# Type: functional, Erythrocyte
# Conditions: timepoint 72 hour
row,Structure (SMILES),% Inhibition [%]
1,COc1ccc(OC)c(-c2csc(N3C(=O)CC4CS(=O)(=O)CC43)n2)c1 (stereo not given),10
2,O=C1C[C@H](c2nc3cc(Cl)ccc3o2)CN1c1ccc(F)cc1,-13
3,C[C@H]1CCCN(S(=O)(=O)NCC(=O)Nc2ccccn2)C1,-14
4,Cc1cccc(NC(=O)CC(C)(C)CC(=O)O)c1C,13
5,O=C(CN1C[C@@H](c2ccccc2)Oc2ccccc2C1=O)Nc1ccccc1,-14
6,Cc1c(-c2ccc(F)cc2)[nH]c2ccc(CNc3nccc(N(C)C)n3)cc12,50
7,COc1cc2c(cc1-c1cccnc1)CCC(=O)N2C,-22
8,COc1cccc(CCc2ccccc2OC[C@H](CN(C)C)OC(=O)CCC(=O)O)c1,-5
9,CC1=NN(c2nc(C)cc(O)n2)C(=O)C1,-6
10,Cc1cc(S(=O)(=O)NC[C@H]2CCCCN2)sc1C,-6
11,COc1ccc(C)c2sc(N(CCCn3ccnc3)C(=O)Cc3ccc(F)cc3)nc12,85
12,CC(C)[C@@H]1CCc2ccccc2N1Cc1nc(N)nc(N(C)C)n1,6
13,CCn1cc(C(=O)O)c(=O)c2cc(F)c(N3CCN(S(=O)(=O)c4ccccc4)CC3)cc21,-6
14,c1ccc(-c2ccccc2NCn2nnc3ccccc32)cc1,-9
15,CCC(=O)OC1(C#CCOc2ccc(OC)cc2)CCN(C)CC1,9
16,CCOCCC1(CN=C(N)N2CCCCC2)CCCC1,5
17,CC1CC(c2ccccc2)CCN1C(=O)c1cc(C2CC2)on1 (stereo not given),6
18,CN(CCNC(=O)CCc1cn(-c2ccccc2)nc1-c1ccc2c(c1)OCO2)C1CCCCC1,49
19,CCOc1cc(Cl)c(Cl)c(C#N)c1OC(C)=O,6
20,Cc1cnc(C2CCC2)n1CCNS(=O)(=O)c1ccccc1,2
21,Nc1c(-c2nc3ccccc3[nH]2)c2nc3ccccc3nc2n1Cc1ccccc1F,62
22,CC(C)c1ccc(Oc2cnn(-c3cccc(Cl)c3)c(=O)c2Nc2cccc(C(=O)NC3CC3)c2)cc1,54
23,CCCn1nnc(N(C(=O)c2cc(Br)cc(C)c2OC)C(=O)c2cc(Br)cc(C)c2OC)n1,0
24,Cc1onc(N)c1S(=O)(=O)Nc1ccncc1,-2
25,CC(C)(C)c1cc2c(NCC3=CCOCC3)nccn2n1,9
26,CC(C)C(CNCc1nnn(C)n1)C(C)C,11
27,CC(C(=O)N1CCCC1c1cccs1)N(C)Cc1ncnn1C (stereo not given),4

row,Structure (SMILES),% Inhibition [%]
1,O=C(Nc1cccnc1)c1ccc(-c2ccc(Cl)c(Cl)c2)o1,89
2,CCCCC(=O)N1CCc2[nH]nc(C(=O)NCCc3ccc(OC)cc3)c2C1,2
3,COc1cccc(-c2cc(C(=O)Nc3ccc(F)c(Cl)c3)c3c(C)nn(C)c3n2)c1,4
4,COc1ccc2nc(C(F)(F)F)nc(N3CCNC(=O)CCN(C(=O)C(F)=C4CCCC4)CC3)c2c1,14
5,COc1cc(C(C)(C)C)c(OCC(=O)N(c2ccccc2)c2ccccc2)cc1C(C)(C)C,7
6,COc1ccc(CNC(=N)NS(=O)(=O)c2ccc(OC)c(OC)c2)c(OC)c1,11
7,Cc1ccn2c(CN3CCN([C@H]4CCN(Cc5ccccc5)C4)CC3)c(C)nc2c1,9
8,O=C1OCc2cc(NC(=O)[C@@H]3COc4ccccc4O3)ccc21,10
9,COc1ccc(-c2cc(-c3ccccc3)nc(N3CCC(C)CC3)n2)cc1,43
10,COc1cccc(-c2nc3n(c2C(=O)Nc2ccccc2C#N)CCS3(=O)=O)c1,9
11,Cc1ccc(C(=O)Nc2c(C(N)=O)sc3nc(C(F)F)cc(C4CC4)c23)cc1,-9
12,Cc1ccc(CN(C)C2CCCCC2)o1,-12
13,CCCC1CCC(c2ccc(-c3noc(-c4ccc(O)c(F)c4)n3)cc2)CC1 (stereo not given),4
14,O=C(NCC1CC12CCc1ccccc12)NC1CC2CCC1O2 (stereo not given),1
15,Cc1c(N2CCC(C(=O)NC[C@H]3CCCO3)CC2)c(=O)n(CC(C)C)c(=O)n1-c1ccccc1,4
16,Cc1c(C)c2ccc(NC(=O)c3cc4ccccc4o3)cc2[nH]c1=O,78
17,Cc1ccn(Cc2nc(N)nc(N(C)C)n2)c(=O)c1C#N,4
18,CCCC(=O)N1CCC(OC(=O)c2cnc3ccc(F)cc3c2)CC1,-10
19,CCOC(=O)N1CCC(NC(=O)c2cn[nH]c2-c2ccc(OCC)c(Cl)c2)CC1,10
20,c1ccc(-c2c[nH]c([C@H]3CCCN(c4ncnc5[nH]ncc45)C3)n2)cc1,-7
21,O=C(NCC1CC1)c1cn[nH]c1-c1ccccc1,1
22,OCCNCc1c(Cl)cccc1Cl,4
23,Cc1nc(-c2ccccc2)cc2nn(CC(=O)NC3CCCCC3)c(=O)n12,-8
24,Cc1ccc(N2CCN(S(=O)(=O)c3ccccc3)[C@@H](C)C2=O)cc1F,-11
25,Cc1nc(-c2ccc3[nH]c(=O)[nH]c3c2)cs1,9
26,CCn1cc(C#N)c(=O)c2cc(F)c(N3CCN(Cc4ccccc4)CC3)cc21,78
27,CC(C)c1cc(=O)[nH]c(-n2nc(C3CC3)cc2NC(=O)Cc2ccc(Cl)cc2)n1,67

row,Structure (SMILES),% Inhibition [%]
1,Cc1n[nH]cc1Nc1ccnc(C(C)(C)C)n1,7
2,COc1cc(C(=O)Nc2ccc3sc(NC(=O)c4cc(OC)c(OC)c(OC)c4)nc3n2)cc(OC)c1OC,67
3,CCn1cc(-c2nc(-c3ccccc3C)no2)c(=O)c2cc(F)c(N3CCCCC3)cc21,42
4,O=C1C2ON(c3ccccc3)C(c3ccncc3)C2C(=O)N1c1ccc2ccccc2c1 (stereo not given),8
5,COc1cc(C)sc1C(=O)NCc1csc(=O)[nH]1,-7
6,Cc1noc(C)c1CC(=O)Nc1cccc(-c2nnco2)c1,9
7,CN(C)CCNCc1ccc(Cl)c(Cl)c1,-14
8,CCC(C)NCC(O)Cn1c(-c2ccccc2)c(-c2ccccc2)c2cc(C)ccc21 (stereo not given),92
9,CC(C)c1cccc(Nc2nc3ccncc3n(C(C)C)c2=O)c1,94
10,C[C@H](NC(=O)c1cc(-c2ccc(F)cc2)ns1)c1ccccn1,9
11,OC(CC(Nc1ccc(Cl)cc1)c1ccccc1)c1ccccc1 (stereo not given),-7
12,Cc1ccc([C@@H]2C=C(C(=O)O)Nc3c(C(N)=O)nnn32)cc1,-12
13,O=c1ccn2c(n1)O[C@H]1[C@H](OC3CCCCO3)[C@@H](COC3CCCCO3)O[C@H]12 (stereo not given in full),-17
14,Cc1cc(CNC(=O)c2csc(=O)[nH]2)n(C)n1,12
15,Cc1sc2nc(-c3ccccn3)nc(NCC(=O)N3CCC(O)CC3)c2c1-c1ccccc1,23
16,Cc1cc(Br)ccc1CN(C)S(C)(=O)=O,-4
17,CC1CCC(N2CC(C(=O)N(C3CC3)C(C)C(C)C)CC2=O)CC1 (stereo not given),1
18,Cn1cc(C(C(=O)O[C@@H]2C[C@@H]3CC[C@@]2(C)C3(C)C)c2cn(C)c3ccccc23)c2ccccc21,3
19,CN(C)c1ccc2c(c1)CN(C(=O)c1ccccc1S(C)(=O)=O)CC2,-5
20,N[C@H]1C[C@@H](c2cc(N3CCN(C4CCCCC4)CC3)nc(N3CCCC3)n2)C1,50
21,NC(=O)CCc1ccc(S(=O)(=O)Cl)cc1,13
22,Cc1cccc(N2CCN(C(=O)CCC3=Nc4cc(C(F)(F)F)ccc4S(=O)(=O)N3)CC2)c1C,12
23,c1cc([C@@H]2CN(Cc3noc(C4CC4)n3)CCO2)cs1,7
24,O=C1CCCN1c1ccc(-c2csc(C3CC3)n2)cc1,-12
25,CN1CCC(=O)Nc2cc(C(=O)NCCS(=O)(=O)NCC3CCC3)ccc21,6
26,O=S(=O)(c1ccc(F)c(Cl)c1)N1CC[C@H](Oc2ccncc2Cl)C1,89
27,COc1ccc(-c2c(-c3cccc(OC)c3)[nH]c3c2c(=O)[nH]c(=O)n3C)cc1,97

row,Structure (SMILES),% Inhibition [%]
1,Brc1cc(Br)c2nc(-c3cnccn3)ccc2c1,14
2,O=C(Nc1ccsc1C(=O)NCc1cc(F)cc(F)c1)c1cnccn1,13
3,CO[C@H]1CCOC2(CCN(C(=O)c3ccccc3F)CC2)C1,9
4,NS(=O)(=O)c1ccc(-c2noc(C3(c4cccc(F)c4)CCC3)n2)cc1,-9
5,CC1CCN(c2nc3c(c(Oc4cccc(F)c4)n2)CN(Cc2ccccn2)CC3)CC1,21
6,CCCCn1nnc(N(C(=O)c2cccc3c(Br)cccc23)C(=O)c2cccc3c(Br)cccc23)n1,0
7,Cc1ccc(-c2csc(NC(=O)c3cccc(C(=O)Nc4nc(-c5ccc(C)cc5C)cs4)n3)n2)c(C)c1,-7
8,C[C@@H](C1CCCC1)N1C(=O)NC(CC(F)(F)F)C1=O (stereo not given in full),-23
9,O=C(CN1CCCC1)N1CCCN(S(=O)(=O)c2ccccc2)[C@H]1c1ccccc1,-2
10,Cc1cncn1C1CCN(C(=O)C2(Cc3ccccc3)CC3CCC2C3)CC1 (stereo not given),-1
11,Cc1cccc(OC(=O)O[C@H]2c3nccnc3C(=O)N2c2ccc(Cl)cn2)c1,16
12,Cc1nccc(O[C@H]2CCCN(C(=O)CN3CCN(c4ccccc4)C3=O)C2)n1,9
13,Cc1ccccc1CNC(=O)[C@H]1CCCN(c2nc3cccnc3n(Cc3ccccc3)c2=O)C1,-6
14,C[C@H](Nc1ccc(N2CCOCC2)nc1)c1cccc(CO)c1,11
15,COc1ccc(N(C)S(=O)(=O)c2ccsc2-c2nc(-c3cccnc3)no2)cc1Cl,-2
16,Cc1noc([C@H]2CCCN(C(=O)c3cc4c(s3)CCC4)C2)n1,-5
17,CC(C)(NC(=O)CC1(O)CCCCC1)C(=O)Nc1ccccc1,5
18,N#CCc1ncc(CCN2C(=O)c3ccccc3C2=O)s1,7
19,O=C(Nc1ncc(Cc2ccc(Cl)c(C(F)(F)F)c2)s1)c1ccc2nnsc2c1,10
20,Cc1cc(C)cc(CN2CCCN(c3ccc(C)cc3NC(=O)Cc3ccc(F)cc3)C2=O)c1,13
21,Clc1ccc(-c2noc(CN(Cc3cccs3)Cc3cccs3)n2)cc1,6
22,Cn1cc(CN2CCC(C(=O)NCCCN3CCCCC3)CC2)c2cc(Cl)ccc21,-8
23,Brc1ccc2c(c1)C1CCCCC1N2 (stereo not given),9
24,COC1(C)CN(c2cnc(C#N)cn2)C1,2
